Shown are actives, neighbours in structure and some others; about 2.6% of the full set was active somewhere.
Cruzain noTriton: inhibitors of Trypanosoma cruzi cruzain without detergent; P25779; actives 2.3% (n = 200,000); purified cruzain, Z-FR-AMC fluorescence, no detergent; AID 1476; Potency, µM, inactives show max response, negative = inhibition, actives largely listed as inhibitors;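 also: plate controls were enzyme without inhibitor for no effect and buffer without enzyme for full effect; nearly all actives have a fitted effect of over 40% in size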
Target sequence (P25779 123-467 limits assumed): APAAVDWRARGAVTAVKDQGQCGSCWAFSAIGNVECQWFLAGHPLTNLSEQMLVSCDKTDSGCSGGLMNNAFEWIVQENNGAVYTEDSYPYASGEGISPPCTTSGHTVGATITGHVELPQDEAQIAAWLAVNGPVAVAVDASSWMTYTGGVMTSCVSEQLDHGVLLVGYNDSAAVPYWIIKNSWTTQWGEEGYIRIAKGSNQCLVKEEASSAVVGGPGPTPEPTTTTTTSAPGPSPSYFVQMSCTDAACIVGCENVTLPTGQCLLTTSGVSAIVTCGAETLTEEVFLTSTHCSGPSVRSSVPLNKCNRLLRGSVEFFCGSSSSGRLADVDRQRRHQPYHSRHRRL
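Purified cruzain at 1.5 nM, pre-incubated 15 min with compound at room temperature in 100 mM sodium acetate pH 5.5, 5 mM DTT, 0.00005% Triton X-100. Reaction started with 2 uM Z-FR-AMC; AMC fluorescence increase over 60 s gives rate.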
Cruzain inh Det: blocks cruzain activity in presence of Triton detergent | AID 1478 | Potency, µM, for the others: max response, negative = inhibition, hits mostly inhibitors | actives 0.43% (n = 200,000) | purified cruzain, Z-FR-AMC fluorescence, 0.01% Triton;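 also: plate controls were neutral wells for no effect and buffer without enzyme for full effect; nearly all actives have a fitted effect of over 40% in size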
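In this qHTS format, compounds are incubated with 1.5 nM cruzain for 15 min at room temperature before 2 uM Z-FR-AMC is added. Release of AMC is followed at 360/450 nm, and progress is taken as the 60 s fluorescence difference.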
* marks the source's active call; other numbers are inactive results; ? = inconclusive. Calls follow the shape of the dose curve; as a rule, active = well fitted curve in the direction sought with a large enough effect; inconclusive = small, poorly fitted or top-dose-only effect, or another doubt; inactive = no such curve, though single readings can be large; an effect the other way counts as inactive or inconclusive. Potency is read from the fitted curve at half-maximal effect.

SMILES	Cruzain noTriton	Cruzain inh Det
Cc1ccc2cc(CN(Cc3ccc4c(c3)OCO4)Cc3nnnn3Cc3ccco3)c(=O)[nH]c2c1C	32µM*	-1%
CCOC(=O)c1ccccc1NC(=O)CSc1ncc(CO)n1Cc1ccc(C)cc1	15%	-7%
O=C(Nc1nc2ccc(Cl)cc2s1)c1ccc(N2CCCCC2)c([N+](=O)[O-])c1	5µM*	-3%
OC(CNCCC1C=Nc2ccccc21)Cn1c2ccc(Cl)cc2c2cc(Cl)ccc21 (stereo unspecified)	6.3µM*	-16%
COc1ccc(C)cc1NC(=O)C(=O)NCC(c1cccnc1)N1CCc2ccccc21 (stereo unspecified)	-4%	-1%
FC(F)(F)c1ccc(C2[C@H]3CN(Cc4ccc(-c5ccccc5)cc4)[C@H](c4ccccc4)C34CC2(c2ccccc2)C4)cc1 (stereo partly specified)	13µM*	3%
Cc1ccc2nc(COc3ccccc3NC(=O)COc3ccc(F)cc3)cc(=O)n2c1	8%	0%
O=C(COc1ccccc1)Nc1ccc2c(c1)Cc1cc(NC(=O)COc3ccccc3)ccc1-2	2.5µM*	4%
COc1cc(NS(=O)(=O)c2cc(Br)cc3c2N(C(=O)C2CC2)CC3)cc(OC)c1	6%	-4%
Cc1ccc(S(=O)(=O)ON2C(=O)c3cccc4cccc(c34)C2=O)cc1	5%	-11%
CCn1ccc2cc(S(=O)(=O)N3CCCN(C(=O)NCC(=O)OC)CC3)ccc21	-10%	-1%
Cc1cc(C)c2nc(NC(=O)c3ccc(S(=O)(=O)N4CCCC4)cc3)sc2c1	?	3%
O=C(NCc1cccc(F)c1)c1ccc(CS(=O)c2ccccc2Cl)o1 (stereo unspecified)	-10%	-19%
COC(=O)CN(C#N)c1nc(NC(C)C)nc(OC)n1	20µM*	22µM*
COc1ccc(OC)c(C2C=C(C34CC5CC(CC(C5)C3)C4)NC(=S)N2)c1 (stereo unspecified)	25µM*	-2%
COC(=O)c1c(NC(=O)COc2ccccc2Cl)sc2c1CCC(C(C)(C)C)C2 (stereo unspecified)	-7%	3%
COc1ccc(/C=C/C(=O)Oc2ccc(/C=N/NC(=O)COc3c(C)cccc3C)cc2)cc1	7.9µM*	3%
CC(C)c1ccc(NS(=O)(=O)c2ccc3[nH]cc(C(=O)NCCc4ccccc4)c(=O)c3c2)cc1	7%	1%
CN1CCN(S(=O)(=O)c2cccc(C(=O)Nc3sc4c(c3-c3nc5ccccc5[nH]3)CCCC4)c2)CC1	16µM*	-6%
COC(=O)CN(C#N)c1nc(OC)nc(N(C)C)n1	20µM*	28µM*
Nc1nc(SCCc2ccccc2)c2[nH]cnc2n1	-10%	3%
O=C(NCc1ccco1)c1ccc(Cn2c(=O)c3ccccc3n(Cc3cccc(Cl)c3)c2=O)cc1	?	1%
Cc1cccc(C(=O)NC(=O)Nc2ccc(-c3cc(C(F)(F)F)nn3-c3ccccc3)cc2)c1	1%	2%
CCCCC[C@H](O)/C=C/[C@H]1OC(O)C[C@H](O)[C@@H]1C/C=C\CC(=O)O (stereo partly specified)	-16%	1%
O=C(CSc1nc2c(sc3ccccc32)c(=O)n1-c1ccccc1)NCc1ccco1	?	-14%
SMILES	Cruzain noTriton	Cruzain inh Det
Cc1cc(C)cc(OC(=O)c2snnc2C)c1	-12%	-7%
OC1CCN(c2c3c(nc4cc(-c5cccc(F)c5)nn24)CCCC3)CC1	-5%	-10%
CCc1ccccc1NC(=O)Cn1c(SCc2ccc(F)cc2)nc2ccncc21	-8%	-24%
O=C(CSc1nc2ccccc2[nH]1)NC1CCCc2ccccc21 (stereo unspecified)	2%	?
O=C(Cc1ccccc1)NCC(=O)OCC(=O)c1cccc([N+](=O)[O-])c1	-22%	-27%
COc1ccc(-c2cc(C(F)(F)F)nc(-n3nc(C(F)(F)F)cc3C)n2)cc1	5%	-16%
COc1ccc(C2CC(c3cccs3)=NN2c2ccc(C=O)cc2)cc1 (stereo unspecified)	?	-4%
Cc1nc2cc(NC(=O)N3CCN(c4ccccn4)CC3)ccc2o1	3%	8%
Cc1ccccc1OCc1nnc(SCC(=O)Nc2ccc3c(c2)oc2ccccc23)n1C	20µM*	1%
CS(=O)(=O)N1CCN(c2ccc(NC(=O)CSc3ccc(Cl)cc3)cc2)CC1	4µM*	6%
Cc1ccccc1NC(=O)CN(C)S(=O)(=O)c1cccc2nsnc12	-24%	-2%
COc1ccc(N2CCN(C(CNC(=O)C(=O)NCCc3ccccc3)c3cccnc3)CC2)cc1 (stereo unspecified)	15%	-7%
COc1ccc(CNc2ncncc2-c2ccc(C(=O)N(C)C)cc2)c(OC)c1	-1%	6%
COCCn1c(C)cc(C(=O)COC(=O)CNC(=O)c2ccccc2)c1C	-30%	?
Cc1ccccc1CNC(=O)Cn1nc(C)c2nn(-c3ccc(Cl)cc3)c(C)c2c1=O	-1%	5%
CCc1ccccc1NS(=O)(=O)c1ccc2c(c1)CC(=O)N2	3%	-5%
Cc1ccccc1OCC(=O)Nc1sc(C(=O)Nc2cccc(C)c2C)c(C)c1C#N	7.9µM*	5%
COc1ccc(C2=C(C)C(=O)N(Cc3ccc(C(=O)Nc4ccc(C)c(C)c4)cc3)S2(=O)=O)cc1	7.9µM*	-3%
COCCn1nnnc1CN(Cc1cc2cc(OC)c(OC)cc2[nH]c1=O)C1CCCC1	1%	-15%
O=C(NC1CCCCC1)C(c1ccccc1)N(C(=O)Cc1ccsc1)c1ccccc1 (stereo unspecified)	16µM*	4%
O=C(Cc1ccc(S(=O)(=O)N2CCCCC2)s1)Nc1ccc(F)c(F)c1	1%	-9%
Cc1nc2ccn(Cc3ccco3)c(=O)c2cc1C(=O)N1CCN(c2ccc(F)cc2)CC1	?	-7%
CC(C)OC(=O)c1c(NC(=O)c2cnn3c2NC(c2ccccc2)CC3C(F)(F)F)sc2c1CCCC2 (stereo unspecified)	?	3%
CCc1ccc(NC(=O)N2CCN(Cc3cc(=O)n4nc(-c5ccccc5OC)sc4n3)CC2)cc1	11%	2%
O=C(Nc1ccc2oc(-c3ccc4ccccc4c3)nc2c1)c1ccc(Cl)c(Cl)c1	-3%	0%
SMILES	Cruzain noTriton	Cruzain inh Det
CN(Cc1ccccc1)C(=O)[C@H](Cc1ccc2ccccc2c1)NC(=O)[C@@H]1CCCN1C(=O)Nc1ccccc1[N+](=O)[O-]	5%	2%
CCCCCc1c2c(cc(O)c1C(=O)O)OC(=O)c1c(cc(OC)cc1C(=O)CCCC)O2	29%	-20%
Cc1cc(C(=O)CSc2nnc(-c3cccs3)o2)c(C)n1-c1ccccc1	25µM*	3%
CCOc1ccc(C(=O)N/N=C/c2ccccc2[N+](=O)[O-])cc1	-17%	-7%
CS(=O)(=O)N1CCC[C@@]2(CCN(C(c3ccccc3)c3ccccc3)C2)C1	6%	6%
Cc1sc2nc(SCC(=O)NCc3ccco3)n(-c3ccccc3)c(=O)c2c1C	-10%	3%
O=[N+]([O-])c1ccc(Nc2nc3ccccc3s2)cc1	4µM*	3.5µM*
CN1C[C@@H](CO)C=C2c3cccc4[nH]cc(c34)CC21 (stereo partly specified)	40µM*	8%
Cc1c(Cl)cccc1-c1ccc(CNCCSc2nnnn2-c2ccccc2)o1	7.9µM*	13µM*
Cc1ccc(/C=C/C(=O)NC2CCCCCCC2)o1	20µM*	22µM*
COc1ccc(NC(=O)CSc2nc(O)cc(=O)n2-c2ccccc2OC)cc1	16µM*	?
O=C(CSc1cn(CC(=O)N2CCOCC2)c2ccccc12)Nc1ccccc1F	0%	-2%
C=C(C#N)C(=O)OCC	6%	2%
Cc1ccccc1Cn1c(SCc2ccc(C(=O)NCCc3ccccc3)cc2)nc2ccncc21	2%	-9%
